Most compounds without a hit are left out; they make up all but 2.9% or so of the library.
DAGLB inh: blocks human DAGLB lipase activity. inhibition, % at 5.17 µM. Q8NCG7. 340,000 compounds, 0.059% hits. AID 504411. HEK293T DAGLB membrane lysate, EnzChek fluorogenic substrate; in the data active = inhibition above about 34%;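 note: 0% = enzyme with vehicle and 100% = wells lacking enzyme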
Cardio protect: modulators protecting cardiomyocytes from myocardial damage; H9c2 cardiomyocytes, H2O2 injury protection, ATPLite, 2 h; protection from H2O2 cell death, % at 20 µM; 360,000 compounds, 0.63% hits;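 active = compounds giving at least 50% protection of heart cells from peroxide-induced death in the single-dose screen, raw or plate-pattern-corrected value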;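 note: 0% = DMSO wells with peroxide and 100% = DMSO wells without peroxide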
Myeloid diff MLP: promotes myeloid progenitor differentiation | ER-HoxA9 myeloid progenitors, lysozyme-GFP differentiation, flow cytometry | calls only at 10 µM | 360,000 compounds, 1% hits | AID 624256;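 active = normalized GFP-positive differentiation at or above the plate's own cutoff, the solvent-only control mean plus 3 SD; inconclusive = no clear call, values can overlap the other calls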;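 note: cells exposed to compound for four days before flow analysis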
Rtt109 Vps75: blocks Candida albicans Rtt109/Vps75 acetyltransferase activity; purified Rtt109/Vps75, ThioGlo CoA-SH fluorescence, 4 h; inhibition, % at 34.9 µM; 330,000 compounds, 0.16% hits; AID 540336;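 active = inhibition of at least 50% in every replicate; inconclusive = best replicate reaches 50% inhibition but some replicates fall short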
Target sequence (Q5AAJ8 whole entry, looked up): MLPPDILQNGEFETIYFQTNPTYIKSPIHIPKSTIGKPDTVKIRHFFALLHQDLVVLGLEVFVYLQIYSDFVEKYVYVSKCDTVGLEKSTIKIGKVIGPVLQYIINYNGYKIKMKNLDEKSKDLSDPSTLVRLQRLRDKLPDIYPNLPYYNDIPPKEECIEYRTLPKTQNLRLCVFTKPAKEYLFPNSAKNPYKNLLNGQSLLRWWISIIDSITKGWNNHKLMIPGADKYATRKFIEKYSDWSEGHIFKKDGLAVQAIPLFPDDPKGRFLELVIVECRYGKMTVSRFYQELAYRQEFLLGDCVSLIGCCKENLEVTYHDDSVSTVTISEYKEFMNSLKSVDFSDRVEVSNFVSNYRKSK
ABHD5 PLIN5 PPI: ABHD5-PLIN5 protein interaction inhibition; Split G. princeps luciferase complementation, luminescence, 4 h; inhibition, % at 4 µM; 360,000 compounds, 0.78% hits;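 active = inhibition above the mean inhibition across every tested compound plus 3 SD, cut at about 22% in these data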;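 note: 0% = DMSO only wells and the 100% control is not disclosed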
sPLA2-III inh: Inhibits HGIII-sPLA2 liposome hydrolysis, primary screen; Q9NZ20; QFRET BODIPY PC-A2 liposome hydrolysis, fluorescence; inhibition, % at 12.2 µM; 370,000 compounds, 0.56% hits; AID 743126;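 active = inhibition above mean plus 3 SD of compounds lying within the high and low control bounds, cut at about 19% in these data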;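 note: 0% = median of test compound wells and 100% = no enzyme DMSO wells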
sPLA2 confirm: human GIII-sPLA2 inhibition, confirmation; 2,000 compounds, 34% hits; shares compounds with sPLA2-III inh; recombinant hGIII-sPLA2, BODIPY PC-A2 QFRET fluorescence; AID 743280; inhibition, % at 12.2 µM;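 active = mean inhibition across triplicates above the hit cutoff set in the earlier primary screen, cut at about 19% in these data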;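 note: 0% = enzyme with DMSO and 100% = DMSO wells lacking enzyme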
BODIPY interf: counter-screen for HGIII-sPLA2 inhibitors: 535nm fluorescence interference; shares compounds with sPLA2-III inh; BODIPY FL product fluorescence interference, QFRET; inhibition, % at 12.2 µM; 2,000 compounds, 8.5% hits; AID 743282;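 active = average inhibition above the solvent-only control mean plus 3 SD, cut at about 6% in these data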;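 note: 0% = DMSO with substrate plus product and 100% = DMSO with substrate alone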
Numbers without * were called inactive; i = inactive; ? = inconclusive; . = no result given.

SMILES	DAGLB inh	Cardio protect	Myeloid diff MLP	Rtt109 Vps75	ABHD5 PLIN5 PPI	sPLA2-III inh	sPLA2 confirm	BODIPY interf
COC(=O)c1cc2c(c3c4cc(OC)ccc4n(S(=O)(=O)c4ccccc4)c13)C(=O)N(C)C2	.	.	.	.	.	-4	.	.
CCC(=O)NC(c1ccco1)c1cc(Cl)c2cccnc2c1O (stereo unspecified)	9	32	?	0	0	16	.	.
COCCCNC(=S)N(CCCO)Cc1cc2cc3c(cc2[nH]c1=O)OCO3	-1	9	i	-2	2	1	.	.
S=C(NCCc1ccccc1)Nc1ncccn1	2	-4	i	3	1	20*	10	-3
CS(=O)(=O)N1CCCC(C(=O)NCc2ccco2)C1 (stereo unspecified)	2	-2	i	4	-10	20*	-1	-4
Brc1ccc(C=Nc2ccc3c(c2)OCCOCCOCCO3)s1	-3	-2	i	2	3	24*	6	-9
Oc1c(N=Nc2ccccn2)ccc2ccccc12	40*	-8	i	-15	17	22*	54*	13*
O=C(NC1CCCCC1)OCCN1CCN(Cc2ccccc2)CCC1=O	.	.	.	.	.	1	.	.
O=C(NC1CCCCC1)c1ccc(-n2cncn2)c([N+](=O)[O-])c1	-2	0	i	11	3	-1	.	.
O=[N+]([O-])c1ccc(N2CCOCC2)cc1O	2	-1	i	1	-1	5	.	.
NCCOc1ccc(C23CC4CC(CC(C4)C2)C3)cc1	0	-28	i	?	7	31*	14	-29
C(=Nc1ccccc1)c1ccc[nH]1	1	4	i	-1	2	3	.	.
CCCC1=[N+](CC)CCn2c(C)ccc21	3	0	i	-5	-1	3	.	.
CN(C)C(=O)OCC1COc2ccccc2O1 (stereo unspecified)	-2	16	i	4	-3	21*	2	-7
OCCNC(=S)NCCc1ccccc1	1	4	i	-3	3	20*	4	-1
CNC(=O)CCN(Cc1ccco1)S(=O)(=O)c1ccc(OC)c(OC)c1	0	15	i	-7	9	23*	0	-7
CCC1CCC/C1=N\NC(=O)c1ccoc1C (stereo unspecified)	1	9	i	-20	-4	3	.	.
Cc1ccc(C)c(N2CCN(C(=O)c3ccc4nc(-c5ccco5)c(-c5ccco5)nc4c3)CC2)c1	11	4	i	4	19	20*	6	-23
NC(=O)C1CCN(c2nc(-c3ccc(Br)cc3)cs2)CC1	4	-7	i	-3	-3	23*	14	0
O=C1OC(c2ccccc2)/C(=C(/O)c2ccc(Cl)cc2)C1=O (stereo unspecified)	8	5	i	6	16	22*	-39	-3
COc1ccc(NC(=S)N(Cc2ccc(N(C)C)cc2)Cc2ccco2)cc1	2	-8	i	1	0	22*	10	-7
Oc1cccc2c(NC(=S)Nc3ccc(SC(F)F)cc3)cccc12	3	-30	i	7	-16	18	.	.
COc1ccc(NC(=O)c2cc(-c3ccncc3)nc3ccccc23)c(OC)c1	1	24	i	-4	13	1	.	.
Cc1ccc(NC(=S)NNC(=O)CSc2nc3ccccc3c(=O)n2-c2ccc(C)cc2)cc1	7	-2	i	23	-15	28*	24*	4
Cc1ccc2ccc3cccc4ccc1c2c34	-4	1	i	10	-7	10	.	.
